High-throughput results (PubChem BioAssay)
GPR151 activ: human GPR151 activation. Q8TDV0. PathHunter beta-arrestin GPR151 cells, luminescence. activation, % at 11.2 µM. 650,000 compounds, 1% hits. AID 1508602; in the data active means activation above about 4.9%
TEAD-YAP inh: TEAD-YAP interaction inhibition; AID 1259422; 640,000 compounds, 1.4% hits; inhibition, % at 9.12 µM; HEK-TIYL cells, TEAD-Gal4/YAP UAS-luciferase luminescence; in the data active means inhibition above about 32%
MITF primary: blocks human microphthalmia-associated transcription factor | O75030 | AlphaScreen MITF homodimerization, bead proximity signal | inhibition, % at 2.6 µM | 650,000 compounds, 0.91% hits; in the data active means inhibition above about 50%
FBW7 activator: activators of human E3 ligase FBW7. Q969H0. AlphaScreen FBW7–phospho-cyclin E peptide binding, activator screen. normalized activity (activation), % at 26.1 µM. 650,000 compounds, 0.13% hits; in the data active means normalized activity above about 1.9%;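 further: purified mutant Fbw7 with reduced substrate affinity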
GPR151 confirm: human GPR151 activation, confirmation screen | 6,700 tested, under 10 active | GPR151 PathHunter beta-arrestin cells, luminescence, 90 min; % of EA-reagent control over plate median | activation, % at 11.2 µM | shares compounds with GPR151 activ | AID 1508609;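 active means mean percent activation across replicates above the confirmation screen cutoff of 4.91%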
GPR119 counter: counter-screen for GPR151 activators: effect on human GPR119. GPR119 PathHunter beta-arrestin cells, luminescence, 90 min; 0 = compound-well median, 100 = enzyme-acceptor control. shares compounds with GPR151 activ. activation, % at 11.2 µM. AID 1508611. 6,700 compounds, 0.3% hits;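 active means mean percent activation in the counterscreen above 29.09%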;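 further: counterscreen on off-target GPR119 to flag nonselective hits from the GPR151 activator screen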
Target sequence (Q8TDV5 whole entry, looked up): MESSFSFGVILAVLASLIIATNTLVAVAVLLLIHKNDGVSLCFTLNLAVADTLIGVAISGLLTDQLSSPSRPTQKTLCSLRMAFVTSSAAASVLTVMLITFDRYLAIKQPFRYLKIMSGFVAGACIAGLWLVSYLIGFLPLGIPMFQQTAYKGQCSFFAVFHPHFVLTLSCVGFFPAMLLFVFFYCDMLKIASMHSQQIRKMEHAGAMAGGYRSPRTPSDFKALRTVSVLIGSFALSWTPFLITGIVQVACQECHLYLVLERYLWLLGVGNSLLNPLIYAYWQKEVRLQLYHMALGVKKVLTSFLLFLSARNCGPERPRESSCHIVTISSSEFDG
Each line names hits and unclear results; the compound was inactive in the other large screens (follow-up assays come after a bar, where shown); ! = not active in a repeat. Hits are enriched below; roughly 3.4% of the tested compounds scored in any of these assays.

COc1ccc(CN2CCCC(O)C2)cc1OC (centres undefined)	none
Cc1ccccc1CNC(=O)CN(c1cccc([N+](=O)[O-])c1)S(C)(=O)=O	GPR151 activ 6.4 | GPR151 confirm inactive | GPR119 counter inactive
O=c1[nH]c(N/N=C/c2ccc(O)cc2)nnc1Cc1ccccc1	none
COc1ccc(-c2nc3c(c4c2C[C@H](c2ccccc2)OC4)CN(C(=O)N[C@@H](C)C(=O)OC(C)C)CC3)c(C)c1	GPR151 activ 6.2 (no result: TEAD-YAP inh) | GPR151 confirm inactive | GPR119 counter inactive
CCOc1cccc(OCCOCCNCCCOC)c1	none
Cc1ccc(-c2nc(SCC(=O)NCCc3ccccc3)c3c(=O)n(C)c(=O)n(C)c3n2)cc1	none
CC(=O)N1CCCN(S(=O)(=O)c2cccc3cnccc23)CC1	GPR151 activ 5.4 | GPR151 confirm inactive | GPR119 counter inactive
Cc1ccc(C(=O)NCc2ccccc2)o1	none
COc1ccccc1N1CCN(CCN2CCN(C)CC2)CC1	GPR151 activ 12.5 | GPR151 confirm inactive | GPR119 counter inactive
COc1ccc(OCC(=O)Nc2ccc3nn(-c4ccc(OC)cc4)nc3c2)cc1	none
Cc1cc(C)n(-c2cc(NCCO)nc(C)n2)n1	GPR151 activ 11 | GPR151 confirm inactive | GPR119 counter inactive
COC(=O)c1sccc1NC(=O)c1nn(C)c2c1COc1ccccc1-2	none
CC1(CC(=O)N/N=C/c2cccc(OC3CSC3)c2)OCCO1	GPR151 activ 5.9 | GPR151 confirm inactive | GPR119 counter inactive
COC(=O)c1c(NC(=O)C2CC2)sc2c1CCN(C(C)=O)C2	none
Cc1ccc(S(=O)(=O)Nc2ccccc2C(=O)Nc2nc(-c3cccs3)cs2)cc1	none
CCOc1cc(/C=C2/C(=N)N3N=C(CC)SC3=NC2=O)cc(Cl)c1OCCOc1cc(C)ccc1C	GPR151 activ 8.4 | GPR151 confirm inactive | GPR119 counter inactive
CNC(=O)CCC(=O)N1CCOc2ccccc21	none
CC(=O)Nc1ccc(OC(=O)N2CCC(C)CC2)cc1	GPR151 activ 5.3 | GPR151 confirm inactive | GPR119 counter inactive
COC(=O)c1ccc(C2C(C(=O)OCc3ccc(OC)cc3)=C(C)NC3=C2C(=O)CC(C)(C)C3)cc1 (centres undefined)	GPR151 activ 5.2 | GPR151 confirm inactive | GPR119 counter inactive
C=CCOc1ccccc1/C=N/n1nnnc1N	none
N#Cc1c(NC(=O)c2nn3c(C(F)(F)F)cc(-c4cccs4)nc3c2Cl)sc2c1CCCC2	GPR151 activ 9.2 | GPR151 confirm inactive | GPR119 counter inactive
Cc1ccccc1CSCCNS(=O)(=O)c1ccccc1[N+](=O)[O-]	GPR151 activ 5.9 | GPR151 confirm inactive | GPR119 counter inactive
O=C(NC1CC1)c1ccc(-c2nc3ncnc(NCc4nc5ccccc5[nH]4)c3[nH]2)cc1	GPR151 activ 6.3 | GPR151 confirm inactive | GPR119 counter inactive
CCC(C(=O)Nc1ccc(S(=O)(=O)N2CCC(C)CC2)cc1)c1ccccc1 (centres undefined)	GPR151 activ 5.0 | GPR151 confirm inactive | GPR119 counter inactive
C=CCNc1nc(-c2c[nH]c3ccccc23)cs1	none
COc1cccc(C(=O)c2oc3ccc(NC(=O)c4cccnc4)cc3c2C)c1	none
COc1cc(Cl)cc(/C=C2\C(=O)NN(c3ccccc3)C2=O)c1O	GPR151 activ 5.7 | GPR151 confirm inactive | GPR119 counter inactive
Cc1cccc(NC(=O)Nc2cnn(-c3cccc(C(N)=O)c3)c2)c1	none
COc1ccc(C2CC(C(F)(F)F)n3nc(C(=O)Nc4cccc(O)c4)cc3N2)cc1 (centres undefined)	GPR151 activ 5.8 | GPR151 confirm inactive | GPR119 counter inactive
COc1ccccc1NCC(=O)N/N=C/c1ccc(OC(=O)c2cccc(F)c2)cc1	none
COc1ccc(NC(=S)NNS(=O)(=O)c2cccc([N+](=O)[O-])c2)cc1	GPR151 activ 4.9 | GPR151 confirm inactive | GPR119 counter inactive
Cc1ccnc(NC(=O)NC2CC(=O)N(c3ccccc3)C2)c1 (centres undefined)	GPR151 activ 6.1 | GPR151 confirm inactive | GPR119 counter inactive
CO[C@@H]1COC(=O)C/C=C/[C@H](C)[C@H](OC)COC(=O)[C@H](C)COC(=O)C/C=C/[C@@H]1C	GPR151 activ 5.1 (no result: TEAD-YAP inh) | GPR151 confirm inactive | GPR119 counter inactive
Cc1ccc(C(=O)Nc2sccc2C#N)cc1C	none
O=c1c(Cl)c(NCCO)cnn1C12CC3CC(CC(C3)C1)C2	none
Cc1noc(CNC(=O)c2ccc3ccccc3n2)n1	GPR151 activ 5.4 | GPR151 confirm inactive | GPR119 counter inactive
COc1ccccc1C(=O)Nc1ccc2nc(SCC(=O)Nc3ccccc3)sc2c1	none
N#Cc1ccccc1OCC(=O)N1CCOCC1	GPR151 activ 5.5 | GPR151 confirm inactive | GPR119 counter inactive
COc1ccc([N+](=O)[O-])cc1NC(=O)c1ccc(C)o1	GPR151 activ 9.7 | GPR151 confirm inactive | GPR119 counter inactive
CC1(C2CCN(Cc3nc(-c4ccccc4)cs3)CC2)NC(=O)NC1=O (centres undefined)	GPR151 activ 5.6 | GPR151 confirm inactive | GPR119 counter inactive
Cc1ccc(NC(=O)Cc2ccc3c(c2)CCC3)nc1	none
O=C(c1ccccc1)c1ccc(OCCCCN2CCOCC2)cc1	none
Cc1cc(C)c(C2C(C#N)=C(N)Oc3n[nH]c(C)c32)cc1COc1ccc(F)cc1 (centres undefined)	none
Cc1sc2ncnc(NCCc3ccccc3)c2c1C	GPR151 activ 5.4 | GPR151 confirm inactive | GPR119 counter inactive
CC1=C(C#N)C(=O)N(C)C(=O)/C1=C/c1ccc(-c2ccc(Cl)cc2)o1	none
CCOC(=O)c1c(NC(=O)Cc2cccc3ccccc23)sc(C(=O)OC)c1C	none
O=C(N/C(=C/c1ccccc1)C(=O)N1CCCCCCC1)c1ccccc1	none
CC1CN(CCOCCOc2ccc(Cl)c3ccccc23)CC(C)O1 (centres undefined)	none
COc1ccc(S(=O)(=O)N2CCN(c3ccccc3F)CC2)cc1Cl	GPR151 activ 12 | GPR151 confirm inactive | GPR119 counter inactive
O=C(CSc1ccc2nc(-c3ccccc3)cn2n1)Nc1ccc2c(c1)OCCO2	none
CC(C)c1ccc(NC(=O)C2CCN(C(=O)c3n[nH]c4ccccc34)CC2)cc1	none
Cc1cccc(Cc2nnc(CCC(=O)N3CCCC3c3ccc(F)cc3)o2)c1 (centres undefined)	none
COc1ccccc1NS(=O)(=O)c1ccc(SC)cc1	GPR151 activ 6.3 | GPR151 confirm inactive | GPR119 counter inactive
COc1ccc(/C=N/NC(=O)CNc2ccc3ccccc3c2)cc1OC	GPR151 activ 5.9 | GPR151 confirm inactive | GPR119 counter inactive
O=[N+]([O-])c1cccc(CNc2cccc(F)c2)c1	GPR151 activ 11 | GPR151 confirm inactive | GPR119 counter inactive
